Measured values from PubChem BioAssay (NCI).
The panel holds about 83,000 compounds, 20% with a hit somewhere; the sample as a whole holds those more often.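 The endpoint reported here, percent growth, reads 100 for growth as untreated, 0 for no net growth and -100 for all cells dead.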 A number with no mark means an inactive call. Active and inactive are the calls of the source. The calls were made as follows: active = growth percent below 10; inactive = the rest.

Legend:
Experiment in all cases: NCI-60 one-dose screen, 48 h (100 = growth as untreated, 0 = no growth, -100 = all killed)
Conditions in all cases: 10 µM unless noted
SK-MEL-2 melanoma = tested on: SK-MEL-2 melanoma
EKVX NSCLC = tested on: EKVX NSCLC
SN12C renal = tested on: SN12C renal
UO-31 renal = tested on: UO-31 renal
TK-10 renal = tested on: TK-10 renal
ACHN renal = tested on: ACHN renal
CAKI-1 renal = tested on: CAKI-1 renal
A498 renal = tested on: A498 renal
CCRF-CEM leukemia = tested on: CCRF-CEM leukemia
MOLT-4 leukemia = tested on: MOLT-4 leukemia

Compound	growth (SK-MEL-2 melanoma)	growth (EKVX NSCLC)	growth (SN12C renal)	growth (UO-31 renal)	growth (TK-10 renal)	growth (ACHN renal)	growth (CAKI-1 renal)	growth (A498 renal)	growth (CCRF-CEM leukemia)	growth (MOLT-4 leukemia)
O=C(N=Nc1c(O)[nH]c2ccccc12)c1cc(-c2ccccc2)on1	108%	92%	96%	85.4%	123%	97.2%	86.7%	103%	107%	104%
CNc1ccc(-c2cc(=O)oc3ccc(Cl)cc23)cc1	33.7%	40.1%	29.9%	47.7%	50%	37%	34.4%	-3.47% (active)	14.4%	11.3%
COc1ccc(-c2cc(NC(=O)Nc3ccc4ncsc4c3)no2)cc1	112%	95.9%	96.3%	106%	104%	99.6%	91%	100%	106%	96.1%
Cc1nn(-c2ccc(F)cc2)c2ncnc(Oc3ccc(NC(=O)Nc4ccc(Cl)c(C(F)(F)F)c4)cc3)c12	102%	105%	95.1%	100%	104%	102%	95.3%	99.2%	102%	104%
CCCSc1ccc2nc(NC(=O)OC)[nH]c2c1	7.33% (active)	58.2%	41.5%	45.5%	39.7%	48.6%	55%	-5.4% (active)	10.6%	23.6%
O=C(/C=C/c1ccccc1)c1ccc(O)c(CN2CCN(c3cc4c(cc3F)c(=O)c(C(=O)O)cn4C3CC3)CC2)c1	22.8%	43.3%	8.48% (active)	12.3%	62.7%	14.4%	20.6%	-18.4% (active)	18.4%	35.8%
Cc1nc(/N=C(\N)NC(=O)Nc2cccc([N+](=O)[O-])c2)sc1C	88.1%	77.3%	86.9%	83%	110%	92%	58.3%	57.2%	69.1%	51.5%
Cc1nc2ccccc2n1C(=O)C[C@@H]1NC(=S)NC1=O	113%	93.6%	103%	78.3%	90.9%	96.5%	91.5%	94.9%	109%	100%
Cn1cc(C(=O)c2nc(-c3c[nH]c4ccccc34)no2)c2ccccc21	65.3%	50.5%	91.3%	61.6%	68.2%	86.4%	56.9%	95.9%	86.7%	72.5%
COc1ccc(-c2nc3ccc(-c4nc5ccc(N6CCN(c7ccccc7)CC6)cc5[nH]4)cc3[nH]2)cc1OC	89%	40.1%	52%	99.6%	12.4%	44.8%	65.3%	88.4%	6.07% (active)	-5.57% (active)
CC1=C/C(=C(\c2ccc(N(C)C)cc2)c2ccc([N+](C)(C)C)cc2)C=CC1=[N+](C)C	110%	54.8%	50.9%	96.1%	90%	78.1%	99.2%	81.9%	85.8%	106%
CN1CCN(c2ccc3nc(-c4ccc(OCCCCN5CCN(CCCCN6C(=O)c7cccc8cccc(c78)C6=O)CC5)cc4)[nH]c3c2)CC1	79.2%	78.9%	73.8%	16.7%	88.4%	89%	33.1%	119%	26.2%	52%
COc1ccc(S(=O)(=O)N2CCN(C)CC2)cc1NC(=O)c1[nH]c(C)c2c1CCCCC2=O	79.6%	58.4%	60.4%	37%	33.4%	58.6%	21.2%	60.9%	75.5%	81.4%
COc1ccc(-n2nc(C)c3c(Nc4ccc(NC(=O)Nc5cccc(C(F)(F)F)c5)cc4)ncnc32)cc1	-21.1% (active)	10.1%	22.5%	-44.9% (active)	10.7%	-10.2% (active)	-18.9% (active)	48.5%	18.2%	8.98% (active)
CSc1nc(-c2cccc(NC(=O)CCl)c2)c(C#N)c(=O)n1C	70.9%	70.8%	81%	-53.2% (active)	117%	73.9%	83.7%	90.2%	-16.5% (active)	14%
Brc1ccc(-c2csc(Nc3ccccn3)n2)cc1	69.8%	70%	95.7%	75.8%	101%	217%	84.2%	91.3%	74.8%	82.6%
CC(=O)O[C@H]1CC[C@]2(C)[C@H]3CC=C4[C@@H]5CC(C)(C)CC[C@]5(C(=O)NCCNCCN)CC[C@@]4(C)[C@]3(C)CC[C@H]2C1(C)C	82.5%	28.8%	-89.9% (active)	-91.6% (active)	-79% (active)	-100% (active)	-68.7% (active)	38.6%	-40.1% (active)	-39.9% (active)
O=C1OCC2=C1C(c1ccncc1)c1cc3c(cc1N2CCO)OCO3 (stereo not given)	107%	101%	100%	94.7%	101%	105%	99.3%	90%	94%	107%
CC1(C)CC[C@]2(C(=O)Nc3ccccn3)CC[C@]3(C)C(=CC[C@@H]4[C@@]5(C)C/C(=C/c6cccnc6)C(=O)C(C)(C)[C@@H]5CC[C@]43C)[C@H]2C1	63.9%	42.5%	32.6%	37.4%	68.9%	26.5%	36.3%	39.9%	20.9%	13.2%
CC(=O)NCC1c2c(n(C)c3c(Cl)c(Cl)ccc23)C(=O)NC1(C)C (stereo not given)	103%	90.7%	85.5%	84.6%	89.5%	95.1%	77.4%	93%	107%	84.9%
C=CC(=O)Nc1cccc(Nc2nc(SC)nc(-c3cccc([N+](=O)[O-])c3)c2C#N)c1	46.8%	53.2%	62.9%	60.8%	32.1%	55.6%	42.6%	-1.13% (active)	72.2%	59.8%
N#Cc1c(N)n(CCNC(=O)c2ccccc2)c2nc3ccccc3nc12	90.3%	123%	120%	89.4%	102%	118%	115%	135%	133%	44.7%
C=C1C(=O)O[C@H]2[C@H]1CC/C(COC(=O)c1cc3cc(OC)ccc3[nH]1)=C\CC[C@@]1(C)O[C@@H]21	-76.2% (active)	-86.2% (active)	-80.8% (active)	-95.6% (active)	-97% (active)	-93.9% (active)	-95.1% (active)	-95.3% (active)	-21% (active)	-14.6% (active)
O=C1Nc2cc(-c3ccc(O)cc3)ccc2/C1=C/c1ccc[nH]1	2.16% (active)	12%	13.6%	-3.39% (active)	17.7%	4.81% (active)	2.43% (active)	-3.08% (active)	6% (active)	7.4% (active)
CCCOc1cc2ccccc2cc1C(=O)Nc1nc(N)c2c(ccc3nccc32)[nH]1	-49.6% (active)	-73.7% (active)	-63.6% (active)	-65% (active)	-37.3% (active)	-80.9% (active)	-46.7% (active)	-87.6% (active)	-13% (active)	-40.9% (active)
